Experimental data reported in PubChem BioAssay AID1671202 (University of Kansas High Throughput Screening Laboratory, 2021).
Screen size: about 190,000 compounds; about 6,900 (3.6%) were called active. The list comes from a sample in which actives are over-represented; it also holds similar structures and randomly drawn compounds. Unmarked numbers belong to inactive results. No stated cut-off is given here; in the data, active means inhibition above about 50%; inactive means the rest.

The compounds below were run against Huntingtin (Homo sapiens) (UniProt P42858) (assay: mutant huntingtin-calmodulin interaction inhibitors – biochemical, AlphaScreen, primary screen (AID 1671202;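 further: 0% = both proteins with DMSO and 100% = one protein alone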)). Conditions: AlphaScreen His-mHTT/GST-CaM binding, luminescence; at 15 µM, stronger effect = higher value.
Sequence of Huntingtin (Homo sapiens) (P42858 whole entry, looked up, stated change not applied): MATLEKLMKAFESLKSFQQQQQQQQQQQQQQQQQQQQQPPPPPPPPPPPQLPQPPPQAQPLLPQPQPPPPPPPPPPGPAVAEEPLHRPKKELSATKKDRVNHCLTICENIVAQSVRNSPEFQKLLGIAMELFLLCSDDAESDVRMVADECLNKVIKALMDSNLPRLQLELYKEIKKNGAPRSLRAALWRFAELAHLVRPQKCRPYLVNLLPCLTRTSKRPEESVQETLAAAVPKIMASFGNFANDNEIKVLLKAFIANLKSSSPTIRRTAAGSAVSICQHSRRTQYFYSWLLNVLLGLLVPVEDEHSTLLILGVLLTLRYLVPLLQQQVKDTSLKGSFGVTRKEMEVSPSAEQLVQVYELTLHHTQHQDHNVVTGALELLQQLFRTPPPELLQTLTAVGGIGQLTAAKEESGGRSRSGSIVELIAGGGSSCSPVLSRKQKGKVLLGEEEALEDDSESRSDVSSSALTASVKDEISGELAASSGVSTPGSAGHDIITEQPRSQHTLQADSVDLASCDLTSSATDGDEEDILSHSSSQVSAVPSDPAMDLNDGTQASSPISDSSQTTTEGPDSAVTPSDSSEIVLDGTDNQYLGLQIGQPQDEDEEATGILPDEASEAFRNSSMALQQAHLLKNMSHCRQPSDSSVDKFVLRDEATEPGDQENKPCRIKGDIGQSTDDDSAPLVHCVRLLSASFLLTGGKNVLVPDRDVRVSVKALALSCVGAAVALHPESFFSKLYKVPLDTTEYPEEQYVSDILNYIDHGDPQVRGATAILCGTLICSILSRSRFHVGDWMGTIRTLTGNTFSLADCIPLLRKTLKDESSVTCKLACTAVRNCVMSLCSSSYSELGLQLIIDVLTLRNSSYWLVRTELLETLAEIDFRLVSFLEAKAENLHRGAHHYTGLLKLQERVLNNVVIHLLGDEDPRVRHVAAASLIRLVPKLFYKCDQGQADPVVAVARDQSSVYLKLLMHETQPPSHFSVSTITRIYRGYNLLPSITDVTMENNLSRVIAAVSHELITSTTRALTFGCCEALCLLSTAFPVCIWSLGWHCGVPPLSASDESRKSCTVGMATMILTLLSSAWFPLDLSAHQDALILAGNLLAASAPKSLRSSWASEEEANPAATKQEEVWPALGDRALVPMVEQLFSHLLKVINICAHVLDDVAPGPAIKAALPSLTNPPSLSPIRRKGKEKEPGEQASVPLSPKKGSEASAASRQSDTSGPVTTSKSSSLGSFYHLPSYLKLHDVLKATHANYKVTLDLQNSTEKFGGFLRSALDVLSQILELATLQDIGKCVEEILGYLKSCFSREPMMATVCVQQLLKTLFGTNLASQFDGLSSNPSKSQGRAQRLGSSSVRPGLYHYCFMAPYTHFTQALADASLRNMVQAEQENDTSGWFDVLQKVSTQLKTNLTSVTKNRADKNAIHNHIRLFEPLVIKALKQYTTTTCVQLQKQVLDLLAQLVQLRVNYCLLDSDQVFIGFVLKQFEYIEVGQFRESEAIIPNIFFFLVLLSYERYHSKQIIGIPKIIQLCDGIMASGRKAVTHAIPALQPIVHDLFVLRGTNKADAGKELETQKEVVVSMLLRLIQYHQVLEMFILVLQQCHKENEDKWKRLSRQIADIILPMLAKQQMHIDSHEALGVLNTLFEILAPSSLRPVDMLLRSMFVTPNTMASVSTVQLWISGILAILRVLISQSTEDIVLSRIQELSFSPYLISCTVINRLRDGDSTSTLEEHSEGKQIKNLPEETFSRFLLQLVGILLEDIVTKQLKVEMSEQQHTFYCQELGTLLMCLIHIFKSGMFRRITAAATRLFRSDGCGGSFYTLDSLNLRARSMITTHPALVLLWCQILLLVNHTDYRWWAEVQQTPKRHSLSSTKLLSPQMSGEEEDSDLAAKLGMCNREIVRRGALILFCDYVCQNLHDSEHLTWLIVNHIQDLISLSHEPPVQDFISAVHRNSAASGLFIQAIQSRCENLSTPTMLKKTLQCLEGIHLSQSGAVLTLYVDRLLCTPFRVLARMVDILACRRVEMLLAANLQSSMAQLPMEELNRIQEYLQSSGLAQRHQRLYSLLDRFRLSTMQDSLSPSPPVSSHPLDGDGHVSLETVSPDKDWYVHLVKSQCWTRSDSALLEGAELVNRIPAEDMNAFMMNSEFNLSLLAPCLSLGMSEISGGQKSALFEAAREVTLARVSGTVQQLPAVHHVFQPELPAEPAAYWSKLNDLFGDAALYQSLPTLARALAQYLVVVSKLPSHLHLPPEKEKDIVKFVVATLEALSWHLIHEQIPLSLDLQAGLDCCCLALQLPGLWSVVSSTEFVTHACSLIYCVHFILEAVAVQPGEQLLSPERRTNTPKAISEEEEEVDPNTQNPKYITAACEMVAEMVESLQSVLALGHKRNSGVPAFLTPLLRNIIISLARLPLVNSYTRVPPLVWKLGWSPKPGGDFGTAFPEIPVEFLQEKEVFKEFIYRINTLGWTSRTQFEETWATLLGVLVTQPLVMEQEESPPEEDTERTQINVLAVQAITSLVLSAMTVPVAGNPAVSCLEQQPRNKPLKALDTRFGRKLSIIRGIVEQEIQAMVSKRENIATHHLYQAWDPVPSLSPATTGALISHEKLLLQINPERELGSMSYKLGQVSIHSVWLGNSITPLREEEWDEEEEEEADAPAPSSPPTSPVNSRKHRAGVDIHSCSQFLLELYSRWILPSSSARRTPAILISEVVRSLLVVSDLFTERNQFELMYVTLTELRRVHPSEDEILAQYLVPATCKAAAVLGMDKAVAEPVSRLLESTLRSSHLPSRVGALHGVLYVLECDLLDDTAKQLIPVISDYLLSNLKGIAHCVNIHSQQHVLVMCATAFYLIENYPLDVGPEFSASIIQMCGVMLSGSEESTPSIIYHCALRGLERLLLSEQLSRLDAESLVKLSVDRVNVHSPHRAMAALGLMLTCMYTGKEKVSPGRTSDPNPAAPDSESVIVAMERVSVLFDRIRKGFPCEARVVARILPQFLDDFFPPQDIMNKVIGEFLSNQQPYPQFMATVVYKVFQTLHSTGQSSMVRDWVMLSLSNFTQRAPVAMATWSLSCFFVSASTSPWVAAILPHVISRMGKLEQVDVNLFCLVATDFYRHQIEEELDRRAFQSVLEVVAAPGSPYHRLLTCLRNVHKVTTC

| Compound | inhibition |
| --- | --- |
| CC(=O)N1CCc2c(sc(NC(=O)c3cc(C)oc3C)c2C(N)=O)C1 | -3.5% |
| CC(C)C(=O)Nc1c2c(nn1-c1ccc(Cl)cc1)CSC2 | -5% |
| Cc1cccc(NC(=O)c2nc(-c3cccc(F)c3)n3c2CCCCC3)n1 | 43.6% |
| Cc1ccc(C(=O)NC2CCN(c3ccccc3C(=O)N(C)C(C)C)CC2)cc1 | 6.6% |
| COc1ccc(C(=O)Nc2nc3ccccc3s2)cc1Br | -8% |
| COc1ccc([N+](=O)[O-])cc1NCc1ccccc1Br | -6.4% |
| CC(=O)NCc1csc(C2CCN(S(=O)(=O)c3ccc(C)cc3C)CC2)n1 | 6.65% |
| O=C(Cc1ccc2c(c1)OCO2)N1CCC(Oc2nc3ccccc3s2)CC1 | 61.1% (active) |
| Cc1ccc(OCC(O)CNC2CCCCC2)cc1 (configuration not stated) | -7.1% |
| Cc1ccc(F)cc1NC(=O)CSc1nnc(-c2ccco2)c(-c2ccco2)n1 | 86% (active) |
| O=C1C(c2ccc(F)cc2)N(C2CCCC2)C(=O)CN1C1CCCCCC1 (configuration not stated) | -6% |
| Cc1ccc2[nH]cc(CCN3CC(C(=O)Nc4cccc(C)c4C)CC3=O)c2c1 (configuration not stated) | 30.5% |
| c1ccc(-c2n[nH]c(C3CCN(Cc4cccnc4)CC3)n2)cc1 | 9.4% |
| CC(CC(=O)N1CCN(c2nc3ccccc3n(C)c2=O)CC1)c1ccccc1 (configuration not stated) | 3.2% |
| Cc1cccc(N2CCN(C(=O)CCC3CCCN(C(=O)Nc4ccccc4)C3)CC2)c1C (configuration not stated) | 47% |
| CC1=C(C#N)C(=O)NC(=O)/C1=C\c1ccc(-c2ccc(Cl)c(C(=O)O)c2)o1 | 13% |
| COc1cc(NC(=O)c2ccccc2OC)c(OC)cc1Cl | 9% |
| O=[N+]([O-])c1ccc2c(c1)C1C=CCC1C(c1cccc(Br)c1)N2 (configuration not stated) | 72% (active) |
| CCOc1ccc(S(=O)(=O)N=C2C=C(Nc3ccc(C)cc3)C(=O)c3ccccc32)cc1 | 93% (active) |
| COc1ccccc1N1CCN(Cc2cc(OC)c3c(c2)OCO3)CC1 | 4.1% |
| COc1cc(Cl)c(NC(=O)C2CCCN(C(=O)c3cc(C)cc(C)c3)C2)c(OC)c1 (configuration not stated) | 1.7% |
| CC1C(=O)N(c2ccc(Br)cc2)CCN1C(=O)C1CCCC1 (configuration not stated) | -6.1% |
| COc1cc(OC)c(N2C=C(C#N)S(=O)(=O)c3ccc(F)cc32)cc1Cl | -0.3% |
| COc1ccc(N=Cc2ccc(Cl)c([N+](=O)[O-])c2)cc1OC | 57% (active) |
| O=C1CC(O)(C(F)(F)F)Oc2ccc(Cl)cc21 (configuration not stated) | 0% |
| CC(C)(C)NC(=O)N1CCC(CNS(=O)(=O)c2ccc(Br)s2)CC1 | -7.3% |
| NC(N)=Nc1nc(-c2ccccc2)c2cc(Cl)ccc2n1 | 100% (active) |
